# Laboratory results taken from the supplement of paper PMC10981050.
# “And” between values parts separate entries of the source, which are not always exact repeats. Equal entries are not always repeated. Structures can show the parent of a compound that is named as a salt.
# Legend:
# Assay in all cases: cell viability relative to vehicle control; higher = less cytotoxic
# Conditions in all cases: 10 µM
# K562 = tested on: K562
# How it was run: (§1)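 CRISPR-edited mutant clones and isogenic wild-type clones from four leukaemia lines were screened against Selleck bioactive, kinase and epigenetic probe libraries, with identity-inconsistent compounds excluded. Each compound was acoustically dispensed at a single 10 µM dose into 384-well plates holding 2000 cells in 50 µL medium per well. After 48 h the supernatant was removed and CellTiter-Glo luminescence was read. Viability was expressed as percent of the on-plate vehicle control and analysed in Genedata Screener.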
# MARIMO = tested on: MARIMO
# How it was run: as §1
# MOLM14 = tested on: MOLM14
# How it was run: as §1
# OCI-AML2 = tested on: OCI-AML2
# How it was run: as §1
Compound,cell viability (K562; SRSF2 genotype: SRSF2 P95H/wt),cell viability (K562; SRSF2 genotype: SRSF2 wt/wt),cell viability (MARIMO; SRSF2 genotype: SRSF2 P95H/wt),cell viability (MARIMO; SRSF2 genotype: SRSF2 wt/wt),cell viability (MOLM14; SRSF2 genotype: SRSF2 P95H/wt),cell viability (MOLM14; SRSF2 genotype: SRSF2 wt/wt),cell viability (OCI-AML2; SRSF2 genotype: P95H/wt),cell viability (OCI-AML2; SRSF2 genotype: wt/wt)
CCOC(=O)c1csc(Nc2ccc(Cl)cc2)n1,97.1% and 103%,92.5%,81%,92.8%,111%,111%,75.6%,71.8%
O=C(Nc1cc(C(F)(F)F)cc(C(F)(F)F)c1)c1cc(Cl)ccc1O,5.29% and 8.22%,5.97%,19%,18.3%,10.3%,8.64%,2.4%,8.72%
C[Si](C)(C)CCOCn1ccc2c(-c3cn[nH]c3)ncnc21,98.4% and 99.6%,109%,98.6%,106%,95.9%,106%,100%,99%
C/C(=N\NC(=O)c1cccc(S(=O)(=O)N2CCOCC2)c1)c1cc(Cl)ccc1O,57.4% and 51.4%,37%,20.1%,24.4%,6.59%,1.96%,10.8%,11.4%
Cc1cc(=O)c2c(O)c3c(cc2o1)OC(C)(C)[C@@H](O[C@@H]1O[C@H](CO)[C@@H](O)[C@H](O)[C@H]1O)C3 [Sec-O-Glucosylhamaudol],105% and 101%,114%,106%,98.7%,109%,101%,94%,91.3%
Cc1cnc(Nc2ccc(OCCN3CCCC3)cc2)nc1Nc1cccc(S(=O)(=O)NC(C)(C)C)c1,1.46% and 2.3%,2.29%,6.76%,10.9%,0.67%,0.58%,0.71%,1.39%
CCCCN1CCCC[C@H]1C(=O)Nc1c(C)cccc1C [Levobupivacaine HCl],82.7% and 79.1%,80.2%,82.3%,85.1%,83.5%,88.7%,82.3%,90.8%
O=c1[nH]c(=O)n([C@H]2C[C@H](O)[C@@H](CO)O2)cc1F [Floxuridine],54.2% and 46.3%,30.1%,86.5%,96.5%,48%,14.9%,30.9%,48.8%
Cn1c(=O)c2c(ncn2CC(O)CO)n(C)c1=O (stereo not given) [Dyphylline (Dilor)],101% and 102%,100%,94.9%,105%,97.8%,101%,95%,102%
CO[C@H]1C[C@H](O[C@@H]2/C(C)=C/C[C@@H]3C[C@@H](C[C@]4(CC[C@H](C)[C@@H](C5CCCCC5)O4)O3)OC(=O)[C@@H]3C=C(C)/C(=N/O)[C@H]4OC/C(=C\C=C\[C@@H]2C)[C@]43O)O[C@@H](C)[C@@H]1O [Selamectin],16.6% and 37.1%,27.3%,3.71%,4.17%,38.4%,17%,10.6%,24.5%
CCCCc1nc(C)c(CC(=S)N(C)C)c(=O)n1Cc1ccc(-c2ccccc2-c2nnn[nH]2)cc1 [Fimasartan],100% and 107%,106%,108%,109%,101%,103%,106%,93.1%
O=C1C(N(CO)C(=O)NCO)N(CO)C(=O)N1CO (stereo not given) [Diazolidinyl urea],96.3% and 98.6%,106%,98.9%,98.3%,93.8%,104%,111%,129%
CC(=O)OC(C)(C)CCC(=O)[C@](C)(O)[C@H]1[C@H](O)C[C@@]2(C)[C@@H]3CC=C4[C@@H](C[C@H](O)[C@@H](O)C4(C)C)[C@]3(C)C(=O)C[C@]12C [Curcurbitacin IIA],67.7% and 75.2%,77.4%,80.9%,87.6%,34.7%,22.4%,21.4%,28.8%
CCOc1cc(C(=O)N2CCC(N3CCN(C)CC3)CC2)ccc1Nc1ncc2c(n1)N(C1CCCC1)c1ccccc1C(=O)N2C,10.3% and 7.13%,15.2%,35.2%,35.2%,0.3%,0.37%,2.24%,10.6%
COc1cc2c(cc1OC)-c1cc3ccc4c(c3c[n+]1CC2)OCO4 [Epiberberine],84.1% and 89.4%,85.8%,98.2%,98.2%,94.8%,86.9%,86.4%,89.3%
CC1(C)OC(=O)C=C[C@]2(C)[C@H]3CC[C@@]4(C)[C@H](c5ccoc5)OC(=O)[C@H]5O[C@]54[C@]3(C)C(=O)C[C@@H]12 [Obacunone],103% and 98.1%,95.4%,92.7%,95.5%,97.4%,102%,91.1%,93.6%
COC(=O)[C@@H]1[C@H]2C[C@H]3c4[nH]c5ccccc5c4CCN3C[C@@H]2CC[C@@H]1O [Yohimbine hydrochloride (Antagonil)],103% and 98.2%,96.5%,95.8%,103%,95%,102%,94.9%,96.1%
Cc1cnc(NC(=O)Nc2cc(Br)c(C)cc2OC[C@@H]2CNCCO2)cn1,8.35% and 7.58%,8.76%,20.6%,8.01%,10.8%,6.96%,12.8%,12.1%
"CCCS(=O)(=O)Nc1ccc(F)c(C(=O)c2c[nH]c3ncc(-c4ccc(Cl)cc4)cc23)c1F [Vemurafenib (PLX4032, RG7204)]",92.8% and 102%,94.8%,92.6%,106%,102%,108%,111%,105%
Cc1cc(C)cc(NC(=O)Cc2ccc(OC(C)(C)C(=O)O)cc2)c1 [Efaproxiral sodium],102% and 99.1%,99.9%,109%,119%,110%,103%,106%,116%

Compound,cell viability (K562; SRSF2 genotype: SRSF2 P95H/wt),cell viability (K562; SRSF2 genotype: SRSF2 wt/wt),cell viability (MARIMO; SRSF2 genotype: SRSF2 P95H/wt),cell viability (MARIMO; SRSF2 genotype: SRSF2 wt/wt),cell viability (MOLM14; SRSF2 genotype: SRSF2 P95H/wt),cell viability (MOLM14; SRSF2 genotype: SRSF2 wt/wt),cell viability (OCI-AML2; SRSF2 genotype: P95H/wt),cell viability (OCI-AML2; SRSF2 genotype: wt/wt)
CC1(C)CC(=O)c2c(C(F)(F)F)nn(-c3ccc(C(N)=O)c(N[C@H]4CC[C@H](O)CC4)c3)c2C1,23.7% and 29.5%,27.1%,30.9%,25.9%,3.24%,4.55%,13.9%,21.4%
O=C1Cc2cc(CCN3CCN(c4nsc5ccccc45)CC3)c(Cl)cc2N1 [Ziprasidone hydrochloride],87% and 98.6%,97%,88.7%,95.2%,37.8%,81.3%,91.9%,88.1%
CCCCC(=O)N(Cc1ccc(-c2ccccc2-c2nnn[nH]2)cc1)[C@H](C(=O)O)C(C)C [Valsartan (Diovan)],102% and 98.1%,105%,102%,112%,104%,106%,101%,112%
CC1=C(C/C=C(\C)CCC[C@H](C)CCC[C@H](C)CCCC(C)C)C(=O)c2ccccc2C1=O [Vitamin K1],101% and 88.9%,93.7%,92.4%,107%,88.2%,98%,90.7%,106%
CCOc1cc(C=O)ccc1OC(C)=O [Ethyl vanillin acetate],103% and 99.2%,102%,105%,108%,96.4%,98.5%,98%,108%
Nc1cccc(S(=O)(=O)N2CCCN(S(=O)(=O)c3ccc4c(c3)OCCO4)CC2)c1,90.8% and 101%,101%,96.3%,98.8%,90.5%,97.7%,101%,97.5%
C[n+]1c2n(c(=O)c3ccccc31)CCc1c-2[nH]c2ccccc12 [Dehydroevodiamine hydrochloride],94.4% and 99.8%,89.2%,91.7%,100%,92.8%,92.9%,86.8%,96.2%
CCC(=O)O[C@]1(C(=O)CCl)[C@@H](C)C[C@H]2[C@@H]3C[C@H](F)C4=CC(=O)C=C[C@]4(C)[C@@]3(F)[C@@H](O)C[C@@]21C [Halobetasol Propionate],92.5% and 97.2%,89%,101%,98.1%,76.3%,85.8%,99.3%,105%
C=C1[C@H](CO)[C@@H](O)C[C@@H]1n1cnc2c(=O)[nH]c(N)nc21 [Entecavir],109% and 104%,103%,94.8%,101%,101%,106%,79.5%,93.7%
C[C@@H](N)[C@H]1CC[C@H](C(=O)Nc2ccncc2)CC1,105% and 97.4%,102%,93.7%,94.6%,97.2%,96.9%,85.9%,91.2%
COc1ccc2cc3[n+](cc2c1O)CCc1cc2c(cc1-3)OCO2 [Berberrubine],104% and 100%,111%,112%,98.3%,109%,109%,103%,99.1%
O=C(Cn1ccnc1[N+](=O)[O-])NCc1ccccc1 [Benznidazole],96.1% and 92.1%,95.9%,96.6%,92.8%,97.1%,99.4%,103%,100%
O=C(/C=C/c1ccc(O)cc1)C1=C(O)[C@](O)([C@@H]2O[C@H](CO)[C@@H](O)[C@H](O)[C@H]2O)C(O)=C(/C=C2/C(=O)C(C(=O)/C=C/c3ccc(O)cc3)=C(O)[C@@](O)([C@@H]3O[C@H](CO)[C@@H](O)[C@H](O)[C@H]3O)C2=O)C1=O [Safflower Yellow],97.2% and 89.1%,90.4%,91.5%,98.8%,90.4%,94.9%,97.7%,90.5%
Clc1cccc(-c2nnnn2Cc2cccnc2)c1Cl,103% and 112%,106%,102%,101%,101%,108%,108%,116%
O=C(/C=C/c1ccc(CN(CCO)CCc2c[nH]c3ccccc23)cc1)NO [LAQ824 (Dacinostat)],1.15% and 10.3%,2.76%,5.99%,11.9%,0.84%,0.58%,1.63%,2.36%
Nc1nccc(Oc2ccc3c(C(=O)Nc4cccc(C(F)(F)F)c4)cccc3c2)n1,86.8% and 94.3%,87.9%,109%,125%,93.6%,102%,94.8%,106%
O=c1cc(N2CCOCC2)oc2c1ccc1ccccc12,96.7% and 102%,99.6%,93.3%,102%,89.2%,96.7%,87.6%,96.7%
CCC[C@@H]1C[C@@H](C(=O)N[C@@H]([C@H]2O[C@H](SC)[C@H](O)[C@@H](O)[C@H]2O)[C@@H](C)O)N(C)C1 [Lincomycin hydrochloride (Lincocin)],102% and 79.7%,82.2%,88.7%,95.2%,92.6%,91.7%,79.5%,93.9%
"Nc1ccccc1NC(=O)c1ccc(CNC(=O)OCc2cccnc2)cc1 [Entinostat (MS-275, SNDX-275)]",9.53% and 33.8%,26.6%,22.1%,25.4%,1.22%,1.1%,0.59%,4.33%
CC(C)[C@H]1CC[C@H](C(=O)N[C@H](Cc2ccccc2)C(=O)O)CC1 [Nateglinide (Starlix)],103% and 101%,98.8%,97.8%,101%,97.9%,99.3%,105%,97.5%
